Experimental findings from PubChem BioAssay (NCI) are described below.

The structures appear in SMILES notation. The panel holds about 79,000 compounds, 15% with a hit somewhere; the sample as a whole holds those more often. Active and inactive are the calls of the source. Rule as the data show it: active = growth inhibition above about 70%; inactive = the rest.

One test in a line: NCI Yeast Anticancer Drug Screen. Data for the cln2 rad14 strain (AID 165).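 Also: 0% = growth equal to vehicle treated cultures.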 The note with it: S. cerevisiae cln2 rad14 strain, at 50.0 µM, active compounds read high. A digest of the protocol:
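Yeast carrying cln2 and rad14 alterations (cell cycle control and DNA damage repair) were exposed to compounds. Growth inhibition was measured against vehicle-treated controls.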
Consider `COC1OC(=O)c2ccccc21` (stereo not given), for which the growth inhibition is -0.7% (inactive).
On the same count and under the same terms, with `CC(C)c1ccc(CN)cc1` the figure was 6.5% (inactive); with `Cc1cnc2cccc(C)c2c1Cl`, -16.4% (inactive); with `COC(=O)C1=C(C(=O)OC)P2(C)(C)OC(c3ccccc3)CN2C1(c1ccccc1)c1ccccc1` (stereo not given), -80% (inactive).
On the same count and under the same terms, with `COC(=O)C1C(=C(c2ccccc2)c2ccccc2)C1c1ccccc1` (stereo not given) the figure was -11.4% (inactive); with `Nc1ccc(NC(=O)Nc2ccc(N)cc2)cc1`, 9.15% (inactive); with `CN(C)c1ccc(/C=N\NC(=S)NN2CCN(NC(=S)N/N=C\c3ccc(N(C)C)cc3)CC2)cc1`, 4.85% (inactive).
Regarding `O=C(NNC(=S)Nc1ccccc1)c1nsc2ccccc12`, the growth inhibition was 29.4% (inactive).
Same read-out and setting: as for `COC(=O)c1ccc(/C=C2\Oc3ccccc3C2=O)cc1`, the figure is -8.5% (inactive).
Turning to `CCOc1ccc(N=Cc2c3ccccc3nc3ccccc23)cc1`, the growth inhibition was 25.9% (inactive).
On the same count and under the same terms, as for `O=C(Nc1ccccc1F)c1c(O)nc2sccn2c1=O`, the figure is -4.15% (inactive); as for `O=C(C=c1sc(=CC(=O)c2ccccc2)s1)c1ccccc1`, -41.3% (inactive).
On the same count and under the same terms, with `CC(=O)NC1CC(C)(C)NC(C)(C)C1` the figure was 10.5% (inactive); with `COc1cc2c(c3c1CCC(C)(C)O3)Cc1c(cc(OC)c(OC)c1CCC(C)(C)O)O2`, 0.4% (inactive); with `CC1(C)C=C(C(=O)ON2C(=O)CCC2=O)C(C)(C)N1O`, 12.7% (inactive).
Turning to `CC12CCC(CC1C(=O)O)C2` (stereo not given), the growth inhibition was 22.1% (inactive).
The same measure, in the same setting: as for `O=C(O)/C=C(\CC(=O)O)C(=O)O`, the figure is 8.15% (inactive).
Same read-out and setting: with `CC(=O)Nc1ccc(S(=O)(=O)Nc2cccc3ccccc23)cc1` the figure was 42.8% (inactive).
The same measure, in the same setting: as for `CO/C=C1/CCc2c(ccc3cc(OC)ccc23)C1=O`, the figure is -0.8% (inactive).
For the molecule `CC(C)(C)c1ccccc1OC(=O)Nc1ccc(F)cc1`, the growth inhibition is -14.2% (inactive).
The same measure, in the same setting: with `CC1(C)CC(OP(=O)(c2ccccc2)c2ccccc2)CC(C)(C)N1O` the figure was 3.1% (inactive); with `O=C(NC1(C(=O)Oc2ccc([N+](=O)[O-])cc2)CCCC1)OCc1ccccc1`, 8.85% (inactive); with `N#CCCSc1nnc(N)s1`, 16.9% (inactive).
Same read-out and setting: as for `CCCCCC(=O)c1ccc2[nH]c3c(C)cc([N+](=O)[O-])c(C)c3c2c1`, the figure is -2.8% (inactive); as for `Cc1ccc(S(=O)(=O)OC2CCCC2OS(=O)(=O)c2ccc(C)cc2)cc1` (stereo not given), 23.4% (inactive).
The same measure, in the same setting: with `CCN(c1ccccc1)c1cc2c(cc1[N+](=O)[O-])no[n+]2[O-]` the figure was 96.6% (active).
Consider `Nc1ccc2c(c1)CC1CC(=O)NN=C21` (stereo not given), for which the growth inhibition is 3.35% (inactive).
The same measure, in the same setting: as for `Nc1ccc2ccccc2c1Cl`, the figure is 6% (inactive).
Regarding `N#CC(C#N)C1c2ccccc2Oc2ccccc21`, the growth inhibition was -11.6% (inactive).
The same measure, in the same setting: with `Nc1nc(N)nc(-c2cc(Br)c(N)c(Br)c2)n1` the figure was 34.6% (inactive); with `Cc1c(C(=O)O)c(-c2ccc([N+](=O)[O-])cc2)c(C=O)n1-c1ccccc1`, -8.5% (inactive); with `O=C(O)c1cccc(F)c1C(=O)O`, -20.4% (inactive).
The same measure, in the same setting: with `CCOC(=O)N1Cc2cc3ccccc3nc2C1CC(=O)O` (stereo not given) the figure was -28.1% (inactive); with `C[N+](C)=c1ccc2nc3ccc(N)cc3sc-2c1`, -66.7% (inactive); with `CCCCCCCCCC1OC(C)C(C)O1` (stereo not given), -19.1% (inactive).
Still for that read-out and setting: as for `N#CC(c1ccc(N)cc1)c1ccc(F)cc1` (stereo not given), the figure is 27.2% (inactive); as for `CN(C)S(=O)(=O)c1cccc([N+](=O)[O-])c1`, 8.5% (inactive).
With `CCOC(=O)C(NC(=O)c1ccccc1)(C(=O)OCC)c1ccccn1`, the growth inhibition was 18.8% (inactive).
Take `CN(C)N=Nc1ccc(Cl)cc1C(=O)O`: the growth inhibition is 2.2% (inactive).
The same measure, in the same setting: as for `Nc1ccc2[nH]c(=O)c(=O)[nH]c2c1`, the figure is 4.95% (inactive).

A further test is described as follows: NCI Yeast Anticancer Drug Screen. Data for the bub3 strain (AID 167). The note with it: S. cerevisiae bub3 mutant strain, at 50.0 µM, active compounds read high. A digest of the protocol: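 Whole-cell yeast assay. The mutant strain was incubated with compounds, and growth inhibition was determined by comparison with vehicle-treated cells.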
For the molecule `COC1OC(=O)c2ccccc21` (stereo not given), the growth inhibition was -2.45% (inactive).
The same measure, in the same setting: as for `CC(C)c1ccc(CN)cc1`, the figure is -36.8% (inactive).
On to `Cc1cnc2cccc(C)c2c1Cl`, for which the growth inhibition is 8.3% (inactive).
On the same count and under the same terms, as for `COC(=O)C1=C(C(=O)OC)P2(C)(C)OC(c3ccccc3)CN2C1(c1ccccc1)c1ccccc1` (stereo not given), the figure is 0.3% (inactive); as for `COC(=O)C1C(=C(c2ccccc2)c2ccccc2)C1c1ccccc1` (stereo not given), 6.85% (inactive).
Still for that read-out and setting: with `Nc1ccc(NC(=O)Nc2ccc(N)cc2)cc1` the figure was 10.8% (inactive); with `CN(C)c1ccc(/C=N\NC(=S)NN2CCN(NC(=S)N/N=C\c3ccc(N(C)C)cc3)CC2)cc1`, 1.55% (inactive); with `O=C(NNC(=S)Nc1ccccc1)c1nsc2ccccc12`, 28% (inactive).
On the same count and under the same terms, with `COC(=O)c1ccc(/C=C2\Oc3ccccc3C2=O)cc1` the figure was -22.9% (inactive); with `CCOc1ccc(N=Cc2c3ccccc3nc3ccccc23)cc1`, 6.25% (inactive); with `O=C(Nc1ccccc1F)c1c(O)nc2sccn2c1=O`, 38.1% (inactive).
In the case of `O=C(C=c1sc(=CC(=O)c2ccccc2)s1)c1ccccc1`, the growth inhibition is 2.1% (inactive).
Same read-out and setting: with `CC(=O)NC1CC(C)(C)NC(C)(C)C1` the figure was 0.5% (inactive); with `COc1cc2c(c3c1CCC(C)(C)O3)Cc1c(cc(OC)c(OC)c1CCC(C)(C)O)O2`, 3% (inactive); with `CC1(C)C=C(C(=O)ON2C(=O)CCC2=O)C(C)(C)N1O`, -19.1% (inactive).
The same measure, in the same setting: as for `CC12CCC(CC1C(=O)O)C2` (stereo not given), the figure is 9.75% (inactive).
Still for that read-out and setting: with `O=C(O)/C=C(\CC(=O)O)C(=O)O` the figure was -21.1% (inactive); with `CC(=O)Nc1ccc(S(=O)(=O)Nc2cccc3ccccc23)cc1`, 57.6% (inactive); with `CO/C=C1/CCc2c(ccc3cc(OC)ccc23)C1=O`, 3.2% (inactive).
Consider `CC(C)(C)c1ccccc1OC(=O)Nc1ccc(F)cc1`, for which the growth inhibition was 19.1% (inactive).
Still for that read-out and setting: as for `CC1(C)CC(OP(=O)(c2ccccc2)c2ccccc2)CC(C)(C)N1O`, the figure is 13.3% (inactive); as for `O=C(NC1(C(=O)Oc2ccc([N+](=O)[O-])cc2)CCCC1)OCc1ccccc1`, -1.7% (inactive); as for `N#CCCSc1nnc(N)s1`, -2.95% (inactive).
Consider `CCCCCC(=O)c1ccc2[nH]c3c(C)cc([N+](=O)[O-])c(C)c3c2c1`, for which the growth inhibition was -17.2% (inactive).
Still for that read-out and setting: as for `Cc1ccc(S(=O)(=O)OC2CCCC2OS(=O)(=O)c2ccc(C)cc2)cc1` (stereo not given), the figure is -2.35% (inactive); as for `CCN(c1ccccc1)c1cc2c(cc1[N+](=O)[O-])no[n+]2[O-]`, 98.1% (active); as for `Nc1ccc2c(c1)CC1CC(=O)NN=C21` (stereo not given), -3.15% (inactive).
As for `Nc1ccc2ccccc2c1Cl`, the growth inhibition is -44.4% (inactive).
Same read-out and setting: as for `N#CC(C#N)C1c2ccccc2Oc2ccccc21`, the figure is -4.95% (inactive); as for `Nc1nc(N)nc(-c2cc(Br)c(N)c(Br)c2)n1`, 3.3% (inactive).
The same measure, in the same setting: with `Cc1c(C(=O)O)c(-c2ccc([N+](=O)[O-])cc2)c(C=O)n1-c1ccccc1` the figure was 25.7% (inactive); with `O=C(O)c1cccc(F)c1C(=O)O`, -2.95% (inactive); with `CCOC(=O)N1Cc2cc3ccccc3nc2C1CC(=O)O` (stereo not given), -1.65% (inactive).
The same measure, in the same setting: with `C[N+](C)=c1ccc2nc3ccc(N)cc3sc-2c1` the figure was -79.8% (inactive); with `CCCCCCCCCC1OC(C)C(C)O1` (stereo not given), 1.55% (inactive); with `N#CC(c1ccc(N)cc1)c1ccc(F)cc1` (stereo not given), -0.6% (inactive).
For `CN(C)S(=O)(=O)c1cccc([N+](=O)[O-])c1`, the growth inhibition was -6.3% (inactive).
The same measure, in the same setting: with `CCOC(=O)C(NC(=O)c1ccccc1)(C(=O)OCC)c1ccccn1` the figure was 9.6% (inactive); with `CN(C)N=Nc1ccc(Cl)cc1C(=O)O`, 17.9% (inactive).
On the same count and under the same terms, as for `Nc1ccc2[nH]c(=O)c(=O)[nH]c2c1`, the figure is 1.1% (inactive).
